Assay outcomes: PubChem, National Center for Advancing Translational Sciences (NCATS)
JMJD2A Tudor – qHTS Assay for Inhibitors of JMJD2A-Tudor Domain; AID 504339, 2011; Potency, µM (doses to about 114 µM), without a hit: at the highest dose activity change, negative = inhibition, usual class: inhibitors; AlphaScreen JMJD2A-Tudor / H3K4me3 peptide binding; 4.4% of 390,000 active; Lysine-specific demethylase 4A (Homo sapiens), O75164; further: potency means the concentration at half of the fitted maximal effect; on the % scale 0 is the no-effect control and ±100 the full control effect; nearly all actives have a fitted effect of over 50% in size
Target sequence (O75164 whole entry, looked up, the tested form may be a part): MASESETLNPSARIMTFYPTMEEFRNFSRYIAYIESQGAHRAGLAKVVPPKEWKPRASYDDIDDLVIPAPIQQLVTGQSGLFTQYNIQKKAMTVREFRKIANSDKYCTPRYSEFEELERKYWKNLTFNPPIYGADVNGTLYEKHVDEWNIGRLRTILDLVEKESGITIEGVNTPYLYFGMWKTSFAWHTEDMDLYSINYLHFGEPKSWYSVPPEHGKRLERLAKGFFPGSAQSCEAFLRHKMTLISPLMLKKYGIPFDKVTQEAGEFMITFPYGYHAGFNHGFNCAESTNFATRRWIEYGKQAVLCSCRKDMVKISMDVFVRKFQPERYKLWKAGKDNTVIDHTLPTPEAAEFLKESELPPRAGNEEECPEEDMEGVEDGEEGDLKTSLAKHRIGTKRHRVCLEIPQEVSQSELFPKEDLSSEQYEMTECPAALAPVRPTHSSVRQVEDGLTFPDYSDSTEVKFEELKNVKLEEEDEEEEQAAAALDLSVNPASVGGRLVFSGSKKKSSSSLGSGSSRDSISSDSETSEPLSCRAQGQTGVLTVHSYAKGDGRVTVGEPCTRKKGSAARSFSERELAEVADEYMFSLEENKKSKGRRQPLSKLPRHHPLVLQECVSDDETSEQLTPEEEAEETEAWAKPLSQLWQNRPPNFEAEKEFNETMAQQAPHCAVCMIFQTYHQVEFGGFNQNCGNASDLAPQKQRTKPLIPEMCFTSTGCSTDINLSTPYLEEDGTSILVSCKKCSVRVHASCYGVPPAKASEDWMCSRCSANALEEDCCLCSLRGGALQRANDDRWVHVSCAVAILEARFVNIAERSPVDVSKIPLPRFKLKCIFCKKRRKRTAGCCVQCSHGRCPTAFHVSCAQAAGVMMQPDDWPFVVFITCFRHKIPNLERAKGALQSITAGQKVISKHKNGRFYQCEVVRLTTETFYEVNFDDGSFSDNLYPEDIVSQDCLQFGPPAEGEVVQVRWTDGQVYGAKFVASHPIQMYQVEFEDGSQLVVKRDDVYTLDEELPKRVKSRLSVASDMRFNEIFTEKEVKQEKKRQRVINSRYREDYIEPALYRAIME
G9a block – qHTS Assay for Inhibitors of Histone Lysine Methyltransferase G9a. G9a H3K9 monomethylation, AlphaScreen, 2 h. Potency, µM (series often up to 102 µM), inactives show at the top dose activity, negative = inhibition, most hits filed as inhibitors. 8.8% of 350,000 active; further: potency means the concentration at half of the fitted maximal effect; on the % scale 0 is the no-effect control and ±100 the full control effect; nearly all actives have a fitted effect of over 75% in size
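G9a (20 nM) was preincubated 15 min with compound, then reacted 2 h at room temperature with 500 nM biotin-H3K9 peptide and 20 µM SAM. Monomethyl-H3K9 detected by AlphaScreen using anti-H3K9me1 antibody.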
HP1b binding inh – HTS for Inhibitors of HP1-beta Chromodomain Interactions with Methylated Histone Tails; Chromobox protein homolog 1 (Homo sapiens), P83916; AlphaScreen HP1-beta / biotin-H3K9me3 peptide binding; Potency, µM (top dose mostly 114 µM), for inactives: at the highest dose activity change, negative = inhibition, hits mostly inhibitors; 0.56% of 390,000 active; AID 540317, 2011; further: potency means the concentration at half of the fitted maximal effect; nearly all actives have a fitted effect of over 70% in size
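AlphaScreen: HP1-beta (50 nM) preformed 30 min with biotin-H3(1-18)K9me3 peptide (50 nM) in PBS pH 7.4, 0.01% Tween-20. Compound added for 30 min at RT, then streptavidin donor/nickel chelate acceptor beads (10 ug/mL) for 30 min.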
CtBP-E1A blk – qHTS Assay for Inhibitors of the CtBP/E1A Interaction; CtBP / adenovirus E1A interaction (AlphaScreen); 0.49% of 340,000 active; AlphaScreen GST-E1A/His-CtBP binding, 1536-well; hits give low values; activity change, % (no concentration beside the values); in the data active means activity change below about -65%; inconclusive means mostly about -30% to -63%; further: on the % scale 0 is the no-effect control and ±100 the full control effect
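Steps: dispense buffer (Tris pH 8.0, NaCl 300 mM, TCEP 1 mM, BSA, Tween 20); add 5X protein mix (GST-E1A, His-CtBP, 125 nM each); pin 23 nL compound; 2 h at 37 °C, dark; add 5X beads (50 ug/mL); 1 h; read.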
Six1-Eya2 inh – qHTS Assay for Inhibitors of the Six1/Eya2 Interaction. Homeobox protein SIX1 (Homo sapiens) + Protein phosphatase EYA2 (Homo sapiens), …. AlphaScreen GST-Six1/His-Eya2 binding, biochemical; hits give low values. activity change, % (concentration not given with the values). 0.56% of 360,000 active; in the data active means activity change below about -65%; inconclusive means mostly about -30% to -63%; further: on the % scale 0 is the no-effect control and ±100 the full control effect
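AlphaScreen with GST-Six1 and His-Eya2 (5X mix: 250 nM and 500 nM), glutathione donor and nickel acceptor beads; buffer 50 mM Tris pH 8.0, 300 mM NaCl, 1 mM TCEP; 1 h at 37 C in the dark.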
BAZ2B block – qHTS Assay for Inhibitors of BAZ2B; Bromodomain adjacent to zinc finger domain protein 2B (Homo sapiens), Q9UIF8; AlphaScreen BAZ2B-H3K14Ac peptide displacement; Potency, µM (top dose mostly 114 µM), for the others: top-dose activity change, negative = inhibition, usual class: inhibitors; 4.4% of 360,000 active; further: potency means the concentration at half of the fitted maximal effect; on the % scale 0 is the no-effect control and ±100 the full control effect; nearly all actives have a fitted effect of over 60% in size
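In this displacement format the biotinylated H3(5-23) peptide acetylated at Lys14 serves as ligand at 50 nM, with BAZ2B at 50 nM in PBS pH 7.4 containing 0.01% Tween-20. Donor and acceptor beads are 10 ug/mL final.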
The depositor's hits bear a star; ? = inconclusive; · = not tested or not shown; [ ] = another dose, or the depositor's remark. A selection: hits, their analogues and other compounds. The true share with any hit is near 10%. Unless noted, the call rests on the fitted dose curve; in most records, active means well fitted inhibition curve with a large enough effect; inconclusive means small, poorly fitted or top-dose-only effect; inactive means no such curve, though single readings can be large or run the other way.

SMILES	JMJD2A Tudor	G9a block	HP1b binding inh	CtBP-E1A blk	Six1-Eya2 inh	BAZ2B block
O=C(CN1C(=O)/C(=C/c2ccco2)SC1=S)Nc1ccc(C(=O)O)c(O)c1	-10.9%	·	29.9%	·	-65.1*	28.2µM*
COCCCN1C(=O)C(O)=C(C(C)=O)C1c1ccccn1 (stereo not given)	79.4µM*	?	-3.1%	2.9	2.9	-34.2%
Cc1cc(C(=O)COC(=O)C2=COCCO2)c(C)n1-c1ccc2c(c1)OCO2	-23.7%[57.1 µM]	?	9.2%	-10.0	-12.1	50.1µM*
O=C(O)CCCNC(=O)c1cccc(C(=O)NCCCC(=O)O)n1	?	20µM*	-2.5%	6.0	12.5	?
CCOC(=O)C1(C)/C(=N/Nc2ccccc2Cl)C(=O)C(=O)N1c1ccccc1 (stereo not given)	39.8µM*	3.55µM*	?	-17.8	-10.4	50.1µM*
Cc1ccc(CNC(=O)Nc2nnc([C@@H]3C[C@H](O)[C@@H](CO)O3)s2)cc1	·	·	·	4.2	-15.1	·
CN(C)c1ccc(C(CNS(=O)(=O)c2ccc(F)cc2)N2CCc3ccccc32)cc1 (stereo not given)	20µM*	14.1µM*	?	·	·	10µM*
Cc1cc(=O)c2cc(C(=O)Nc3ccc(C)c(C)c3)ccc2[nH]1	-9.6%	?	47.8%	·	·	-1.1%
COc1ccc(OCC(=O)Nc2ccc3c(c2)n(C)c(=O)n3C)cc1	-14.8%	-43.3%[0.501 µM]	7.0%	·	6.4	?
CC1=NN(c2ccc(C)c(C)c2)C(=O)/C1=C/c1ccc2c(c1)n(C)c(=O)n2C	-18.8%	7.08µM*	2.2%	3.2	-9.6	?
CC[C@]12c3[nH]c4ccc(Cl)cc4c3CCN1C(=O)[C@@H](CC(=O)NC/C=C(\C)CCC=C(C)C)C[C@@H]2C(=O)N1CCN(C(=O)c2ccco2)CC1	-21.9%	·	17.3%	-9.6	-14.5	·
CN(C)CCN(C(=O)c1ccc2ccccc2c1)c1nc2ccc(Br)cc2s1	?	·	66.5%	·	20.6	-22.2%
COc1ccccc1N1CCN(C(=O)c2cc(-c3ccco3)on2)CC1	?	44.7µM*	2.9%	4.0	-3.2	-8.2%
C=CCN=Cc1c(C)[nH]n(-c2ccccc2)c1=O	-0.7%	-0.1%	-3.2%	4.4	5.5	-0.5%
CC1C(=O)Nc2ccc(S(=O)(=O)N3CCCCCC3)cc21 (stereo not given)	-4.7%	-2.2%[2.33 µM]	46.2%	2.1	-1.7	3.5%
O=C(NCCNCc1ccc(F)cc1)c1ccco1	3.55µM*	7.94µM*	?	4.2	6.3	50.1µM*
COc1ccc(N=Cc2c(O)ccc3ccccc23)cc1	35.4%	0.794µM*	81.8%	8.2	2.1	-20.4%
COC(=O)c1ccc2nc(-c3ccccc3)c(Cc3ccsc3)n2c1	·	·	·	-7.5	-13.6	·
C=CCn1nc(C(=O)Nc2ccc(OC)cc2)cc1-c1sc(NC(=O)c2ccccc2)nc1C	·	·	·	0.8	-13.0	·
CN1CCN(CCCNC(=O)Cn2c(-c3cccs3)cc3ccccc32)CC1	-25.4%	-12.3%[59 µM]	14.2%	·	·	-12.2%
O=[N+]([O-])c1ccc(C(=Nc2cccc3ccccc23)N2CCOCC2)cc1	?	44.7µM*	?	?	?	50.1µM*
N#CCCN(Cc1cccnc1)C(=O)Nc1ccc(Cl)c(Cl)c1	-16.1%	5.6%[12.7 µM]	56.5%	1.5	1.9	-1.0%
Cn1c(=O)n(-c2cccc(Cl)c2)c(=O)n1C	-8.3%	7.0%[59 µM]	33.9%	2.1	1.2	4.1%
CC(=O)NCCNc1cc(-c2ccccc2CN(C)C)ncn1	·	-20.1%[0.501 µM]	·	·	·	·
CO[C@@]1(NC(=O)CSCC#N)C(=O)N2C(C(=O)O)=C(CSc3nnnn3C)CSC21 (stereo not given in full)	·	-40.1%[2.33 µM]	·	·	·	·
SMILES	JMJD2A Tudor	G9a block	HP1b binding inh	CtBP-E1A blk	Six1-Eya2 inh	BAZ2B block
N#CCCn1c(=S)[nH]c2ccccc21	-6.1%[57.1 µM]	7.08µM*	-19.9%	-6.7	1.9	-2.9%
CCOC(=O)c1c2c3c(cccc3n(C)c1=O)C(=O)c1ccccc1-2	?	15.3%[0.501 µM]	-1.2%	-82.7*	-68.6*	?
Cc1ccc(S(=O)(=O)N(Cc2cc3cccc(C)c3[nH]c2=O)c2ccccc2)cc1	5.6%	2.3%	17.4%	-1.3	6.3	0.4%
CCOc1cc(N2CCOCC2)c(OCC)cc1NS(=O)(=O)c1ccc(Cl)s1	?	?	-2.1%	-13.9	-6.6	50.1µM*
C/C(=N\NC(=O)c1ccncc1)c1cc2ccccc2oc1=O	-4.3%	7.7%[59 µM]	39.8%	-4.6	-80.0*	?
Cc1cc(=O)oc2cc(OCC(=O)NCc3ccccn3)ccc12	-11.0%	29.7%	12.9%	-8.2	-3.4	-6.5%
COc1cc(C2/C(=C(\O)c3cc(C)ccc3C)C(=O)C(=O)N2CCN(C)C)ccc1O (stereo not given)	-11.6%	50.1µM*	13.5%	2.7	6.6	-7.6%
COc1ccc(NC(=O)Nc2sc3nc4n(c(=O)c3c2C)CCC(C)CC4)cc1OC (stereo not given)	-9.1%	1.4%[59 µM]	17.9%	·	·	-4.4%
Cc1cccc(NC(=O)CSc2nc(-c3cccc(C)c3)nc3c2Cc2c(CO)cnc(C)c2O3)c1	-14.7%	8.0%[59 µM]	23.8%	·	·	?
COc1cccc(CNC(=O)c2ccc(C)c(S(=O)(=O)N3CCCCC3)c2)c1	-6.9%	12.0%[0.501 µM]	28.4%	0.9	-7.0	-3.1%
Cc1ccccc1-c1cncnc1NCc1cccs1	·	13.4%[0.501 µM]	·	·	·	·
COc1ccccc1CNC(=O)COC(=O)c1cc(-c2ccco2)nc2ccccc12	20µM*	12.6µM*	?	29.4	-18.7	39.8µM*
CCOc1ccc2[nH]c(=O)c(=O)[nH]c2c1	5.2%	-29.5%[12.7 µM]	21.3%	-7.2	-5.6	-5.7%
Cc1oc(-c2ccc(F)cc2)nc1CN(Cc1ccccn1)CC1CCCO1 (stereo not given)	20µM*	0.9%	?	2.3	-16.2	-13.7%
O=c1[nH]n(-c2ccccn2)c(=O)c2ccccc12	79.4µM*	?	-20.6%	-8.0	-5.3	·
O=C(CSc1nc2sc3c(c2c(=O)n1-c1ccccc1)CCCC3)N/N=C/c1ccccc1C(=O)O	?	79.4µM*	15.2%	3.1	-1.1	?
CCCCC(=O)N1CCN(c2ccc(OC)cc2[N+](=O)[O-])CC1	-29.8%	?	-14.8%	8.1	-21.1	?
S=C(NCc1cccnc1)Nc1cccc2ccccc12	-5.5%	-8.0%[59 µM]	48.8%	0.6	-7.0	3.2%
